The full ranking holds about 59,000 sequences; the median of the read-out is about -0.00055, and the lowest 2% start at about -2. This excerpt belongs to a sample that is enriched for the lowest values.
Experiment: Identification of proteins required for the processing of the EWS-FLI1 nascent transcript;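 note: robust z of luciferase light less the median z of siRNAs with the same seed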
Conditions: TC32 Ewing sarcoma NR0B1-luc vs CMV-luc (EWS-FLI1 target promoter against control promoter), 48 h; screened at 20 nM (by protocol)
Outline: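 Three siRNAs per gene, each in a separate well at 20 nM, were transfected into TC32 cells bearing either reporter construct. Luminescence was measured two days on, and per-gene comparison relied on seed-corrected Z values.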

| Sequence | seed-corrected z-score |
| --- | --- |
| UUCCGGUAGAAGAUGAGCC against SHMT2 | 0.314 |
| UGAUGAGCGAGAAGGUACC against DLL4 | 1.41 |
| UUCGGCUUCACUGUUAUCC against TNR | -2.16 |
| AAACUCUUUAGGAAAGAUG against POLR2D | -0.98 |
| UAUCAUAUGAUGCAUAAGC against ANGPTL5 | 0.711 |
| UGGGAUUUUAAAACGGCGG against DPP9 | 0.0729 |
| UUUGUGAUCUUGGUGAGGU against SHBG | -0.0288 |
| UUUGUUGUAGUCACAUUCC against S100A3 | -1.11 |
| AUCUUUCGAACUACAAUUG against PSME4 | 1.14 |
| AAUAAGACUCCUAAAAUCC against OR2A25 | -2.04 |
| UUUCAUAGUAAUCGUAGAC against LOC728715 | 0.493 |
| UCUACUAUCAUUGUCCCUU against TAL1 | 0.0482 |
| UAACGUAUAGCUACAACUC against MED23 | 0.49 |
| UUUGGUGCUUAGUUUGUUC against LOC642262 | -2.38 |
| UCUCUGCUAACGAUAACUC against PIWIL1 | -0.0232 |
| AUUCUCACCAUAAAGAGCA against LOC729722 | -2.33 |
| AUCCGGAACCUGUAGAUCG against CCDC130 | -0.0498 |
| UUCUUUAACUUUAUGCUCC against RAI2 | 0.273 |
| AAGCUUUUUAUUGGAGUUC against ZNF852 | 1.01 |
| AAAGGCGUAGAGGAGCUGG against TRIB3 | -3.4 |
| UAUACGAUAAUGAAAUUCC against SPINK13 | 0.358 |
| UACGCGGGCAAACUUCUCC against LRRC14 | 0.0562 |
| UAUAUCCACAGUGCGGAUC against RAB13 | 0.253 |

| Sequence | seed-corrected z-score |
| --- | --- |
| AAACGUUUGGAGCCUCUUG against NOXO1 | -2.35 |
| AUGCGGUUCAGGAACUUGG against SBNO2 | -2.46 |
| UUCUUCUCGGCCUGUUUCC against RPL13A | 0.511 |
| UUUCACUCCACUGAAGUAC against CDKL1 | -0.736 |
| UUGAGUGAGAAGAUCAGUG against PAH | -0.365 |
| UAUCUUCACUGAAUUGACC against ARL8B | 0.269 |
| UUCUCCAUCAUGCGAAUGG against FEN1 | 0.188 |
| AAAGGAAAGAUGACAGUAU against OR4N5 | 0.213 |
| UAUAAGUCUGGGAUAUCUG against CATSPERD | -0.549 |
| AGCUGUAGCACCAUCAACG against OR7G3 | -1.26 |
| UCUAUAUCUCCGUAAUUCC against TRRAP | -2.5 |
| UUCUUUAUCUCGAUGAUGC against FAM117B | -3.46 |
| UUAGCUGCUCGGUAACUGG against EPB41 | -2.39 |
| AGCUUGAUCAUUCUAGUGC against FLJ36777 | 0.325 |
| UCUCUUGAGAGCGCGGUUG against RGS8 | 1.31 |
| AAAGUAGUCACCUGGACCA against ODF3 | -2.14 |
| UCUCGAUGAAGUCAAACAG against COPG1 | -2.97 |
| UUACUGAGGAAGUUUCUUU against CD99L2 | -0.781 |
| AAACUUGUACACGUUCUUG against RPN2 | 1.31 |
| UAGAAAUCUACAAUCUUGU against NR2C2AP | -0.785 |
| UAGACUACCGGCUUCUUGC against CTRC | -0.112 |
| UAUUGGAUCCGGUGCAACC against SYPL2 | -0.246 |
| AACUGGACUGGAAUUGUUU against CXCR1 | -0.419 |

| Sequence | seed-corrected z-score |
| --- | --- |
| AAAUGUUCACCUGUCUUCU against RPS4Y1 | -0.188 |
| UAAGUCCCAAUUCACUCUC against FAM134B | 2.19 |
| UUUGGAGACAACAAGGUCG against SYN3 | -0.442 |
| ACCUUUUUCACUUCUACAC against 2-Mar | -0.43 |
| UACCCAUACGGAGUAGCGA against ASMTL | -0.0723 |
| AAAGGUAGAAAGAAGGACU against ZDHHC8P1 | -0.722 |
| AGAGUGACCAGUCCGGUAG against CIDEA | 0.43 |
| AUCGAUCUAGUUUAAUUCC against DGKE | -0.537 |
| UUGCGACUCAUGAAAUGGG against INO80 | 0.511 |
| UUAACUGCAGGCUUAUACU against AKR1B1 | -1.42 |
| UUACGUAUGCACCAUUUGC against SLC35D1 | 0.196 |
| UGACUUAUGAACAUCAAAG against KLHL31 | -1.09 |
| UCAAUCACACGUCUUAUGC against TRMT5 | 0.553 |
| CACCAGGAUGGUUUGGUUG against BRICD5 | 1.06 |
| UUAUCUGUGAGAGCAAUUA against LOC728752 | -1.23 |
| UUCGGAUAUAGAGGUAGGC against SNRNP200 | -2.46 |
| UGCGUGAACCUCUUGAACA against TNFAIP2 | 0.027 |
| UAACUUCAAACCGAUUUCU against TRMU | -0.389 |
| UUACUAAAGACUGACAACC against ZNF208 | -0.0968 |
| UUUGAUUCUACUUCAAAAC against CBX3P2 | 0.167 |
| UGAUAAACCACAGCAACUC against TYMS | 1.01 |
| UCCUCGAAAAUCUCAAAGC against MYO1B | -0.441 |
| UCAAGGAUAAGAGAGAUUG against RORC | 0.034 |

| Sequence | seed-corrected z-score |
| --- | --- |
| UUCCUGAGUUCUUUCGUCC against DYRK1B | -0.484 |
| UCUAAUUCCAUACUGAUUC against PRKCQ-AS1 | -0.219 |
| UAUGUAUCUACCCAUCCGC against ATG3 | -1.27 |
| UAUAAGUAAGCCUAGCUUG against C16orf54 | 0.684 |
| UGAAGUUCAGCUACUAGCC against DIMT1 | -0.104 |
| UAACUCAUCAACUUUAUCG against CHMP4B | -0.576 |
| ACCUCUUCAACAUCUAACC against GEMIN4 | 0.118 |
| UUGGUGUCCGGAGAGGUGU against IRF3 | -0.0987 |
| UGGUUGUUUAAGUCGACUG against USP33 | -2.43 |
| AUACUUGUACAAUCGGUGC against DIDO1 | 0.123 |
| UCUUCGAAAGUGACCAGCA against INTS6 | -0.292 |
| UCAGGUACUCUAACACCGC against HIST1H2AC | -0.00982 |
| AUCGCUUUGAGGUUAGAGG against SYT3 | -0.878 |
| UCUGCUUCACCAGUUACUC against HNRNPH1 | -2.08 |
| UCCCUGGUAAAGUAUAGUC against EGFEM1P | -1.34 |
| UCUGGUAGUUCUUCAAGGC against LINC00238 | 0.0623 |
| UAUCUAGCAGCUCUCCCAG against AMHR2 | 0.151 |
| AAGGUGCACAAGUAAAGCC against LOC730100 | -2.05 |
| AAUGGUCUUGUUGGUCUCC against TSNARE1 | -2.7 |
| AAUCCUCUUAUGAAUAACG against ZNF331 | -0.158 |
| UUCUUCAUCAGCUUAACCG against C1QTNF4 | -0.00119 |
| UAUGGAACUGUAUAUAGGA against EVA1C | 0.1 |
| AGUAGUCACACUGUUGUGC against NXNL2 | -4.17 |

| Sequence | seed-corrected z-score |
| --- | --- |
| UUGCAGAGCAUGUGAGUCC against KRTAP13-3 | -0.281 |
| UAAGAACCCACAGUAUUGA against FBLN2 | 0.31 |
| UUUGUUCAUCACGAAAGUC against SDHAF3 | -0.383 |
| UAAAUAAUAUUGCACAUAC against FAM228A | 0.618 |
| AUCUGUCCAAGACAUUUGC against CHRNA7 | -1.18 |
| UUUGGAGCUACCACCCGAC against MRPL27 | 0.314 |
| UAGUCGUUCUUCUACAGCC against MBIP | 0.411 |
| UUUUGGUCACUUCAAAUUC against MYDGF | -2.17 |
| AGAGAUCCCGUGUAUGACC against SLC30A2 | -0.311 |
| UGUAUAGUCAUGAUAAUGU against LOC643784 | -0.459 |
| AUUCGAAGUAGUUGUAGCC against FRY | 0.623 |
| UUCUGCAAGCUCACUGUCC against TTC7A | -0.896 |
| UUCAUAUAUACUCUGAUUC against C1DP3 | 0.587 |
| UGAGGGUUGAGUGUAAGUC against FUK | -0.673 |
| AUGUGGGUAAAAACUUGCU against NGRN | -2.09 |
| AAUAUCAAUACGAUCUCUG against SNAP23 | -0.225 |
| UAAGGAAGUAGUCUCGUUU against TUBGCP6 | 0.26 |
| UAGACGAUAAGACUCUUUC against NCOA7 | -0.339 |
| AAUACUUGAAGGAAUAGGC against SUPT6H | -5.83 |
| AAUGAAAUAGUGCUGUUUG against KCTD1 | 0.318 |
| UUCUUCUUAGAUUUAUGCC against RPL3 | -2.09 |
| UGUUUCUACCCUUUGCUCC against FAM174B | -0.127 |
| AUACUUGCAGGUGUCAUUG against CD300A | -0.484 |

| Sequence | seed-corrected z-score |
| --- | --- |
| UUCUUGUUCACUCUAAUUU against NFIC | 0.384 |
| UAAGGAUAUUUGCUAAGGC against HMGCLL1 | -0.796 |
| UACAAGAAUAGUCACAAUG against OR5H1 | 0.319 |
| AAUCUCACAACAGUUAUGG against MTMR8 | 0.0648 |
| AUCCCUUCAAUGGCCAUCC against ECHDC2 | -0.995 |
| UUUCAGCUAAUGCAUUUUG against VIP | -3.11 |
| UACUUUUGAUGCACUAGUC against ETAA1 | -1.14 |
| UAGUUGUCGAUGUAAACUC against MUC2 | -2.67 |
| UAUGAUUUAAUCACCUCCU against LOC653513 | 0.00911 |
| UGCUGUUCAAGCGAAUGCC against DRG1 | 0.745 |
| UACUGAUUGAGUGCCCUGC against FGGY | -5.78 |
| UUUGCGGUCACAAUUGGGC against IGFBP5 | -0.759 |
| UACAGUUCCUCAAUGUUCA against IL1F10 | 1.27 |
| AAUCAUAACUGUCAUAUCC against DSPP | 0.304 |
| UGCCGAGAAGUUUGGCUCC against TPBGL | -0.407 |
| AACCGCUCCAUUUUUGCUC against POM121L12 | 0.212 |
| AAACGAAAAAUGAACACUC against POU3F1 | 0.371 |
| UAAAUAGUUCUCGUCUUUC against EHF | 0.511 |
